The values that follow come from PubChem BioAssay (NCATS).

SMILES strings stand for the structures. Inconclusive results are not listed. A number with no mark means an inactive call. Active and inactive are the calls of the source. The call rests on the fitted dose curve; in most records, active means well fitted curve in the direction sought with a large enough effect; inconclusive means small, poorly fitted or top-dose-only effect, or another doubt; inactive means no such curve, though single readings can be large; an effect the other way counts as inactive or inconclusive.

For assay [1], the target named is Rap guanine nucleotide exchange factor 3 (Homo sapiens) (UniProt O95398). Description: Confirmatory qHTS for antagonist of cAMP-regulated guanine nucleotide exchange factor 3 (EPAC1) (AID 1645880). Further: nearly all actives have a fitted effect of over 55% in size. Further: potency means the concentration at half of the fitted maximal effect. In short, it runs like this:
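Released BODIPY-GDP fluoresces less than Rap1-bound BODIPY-GDP; the signal is followed at 480/540 nm at 5-min intervals over 30 min, after 5 min at room temperature. Reactions contain 100 nM EPAC1, 250 nM RAP1B-BODIPY-GDP and 50 uM GDP; results are normalized to ATA and DMSO.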

For assay [2] the target is unchanged. Description: Confirmatory qHTS for agonist of cAMP-regulated guanine nucleotide exchange factor 3 (EPAC1) (AID 1645881). Further: nearly all actives have a fitted effect of over 75% in size. Further: potency means the concentration at half of the fitted maximal effect.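 On activation: EPAC1 catalysed release of BODIPY-GDP from Rap1B seen as fluorescence loss; 100% = effect of cAMP agonist control.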 On the technique in general: qHTS replaces the single test concentration by a dilution series.
The target in assay [3] is Rap guanine nucleotide exchange factor 4 (Homo sapiens) (UniProt Q8WZA2). Description: Confirmatory qHTS for agonist of cAMP-regulated guanine nucleotide exchange factor 4 (EPAC2) (AID 1645884).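 Further: nucleotide exchange releases bodipy-GDP from Rap1 and this lowers its fluorescence; nearly all actives have a fitted effect of over 65% in size.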 Further: potency means the concentration at half of the fitted maximal effect. On activation: on the % scale 0 is the no-effect control and ±100 the full control effect.
The target is the same in assay [4]. Put plainly: Confirmatory qHTS for antagonist of cAMP-regulated guanine nucleotide exchange factor 4 (EPAC2) (AID 1645885). Further: nearly all actives have a fitted effect of over 25% in size. Further: potency means the concentration at half of the fitted maximal effect. On activity change, negative = inhibition: on the % scale 0 is the no-effect control and ±100 the full control effect.
For assay [5], the target named is Rap guanine nucleotide exchange factor 3 (Homo sapiens) (UniProt O95398). Put plainly: Counterscreen qHTS for antagonist of cAMP-regulated guanine nucleotide exchange factor 3 (EPAC1) (AID 1645888). Further: % of control where 0% means no effect. In short, it runs like this:
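Rap1B-BODIPY-GDP 250 nM + GDP 50 uM; cpds 7-pt, final 9.74 nM–152 uM (activator mode) or from 7.32 nM upwards (inhibitor mode); RT; FI 480/540 nm at 5 and 30 min, then ± cAMP, reread.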
Background: Counterscreens check selectivity or assay interference.

Chain of Rap guanine nucleotide exchange factor 4 (Homo sapiens) (Q8WZA2 whole entry, looked up): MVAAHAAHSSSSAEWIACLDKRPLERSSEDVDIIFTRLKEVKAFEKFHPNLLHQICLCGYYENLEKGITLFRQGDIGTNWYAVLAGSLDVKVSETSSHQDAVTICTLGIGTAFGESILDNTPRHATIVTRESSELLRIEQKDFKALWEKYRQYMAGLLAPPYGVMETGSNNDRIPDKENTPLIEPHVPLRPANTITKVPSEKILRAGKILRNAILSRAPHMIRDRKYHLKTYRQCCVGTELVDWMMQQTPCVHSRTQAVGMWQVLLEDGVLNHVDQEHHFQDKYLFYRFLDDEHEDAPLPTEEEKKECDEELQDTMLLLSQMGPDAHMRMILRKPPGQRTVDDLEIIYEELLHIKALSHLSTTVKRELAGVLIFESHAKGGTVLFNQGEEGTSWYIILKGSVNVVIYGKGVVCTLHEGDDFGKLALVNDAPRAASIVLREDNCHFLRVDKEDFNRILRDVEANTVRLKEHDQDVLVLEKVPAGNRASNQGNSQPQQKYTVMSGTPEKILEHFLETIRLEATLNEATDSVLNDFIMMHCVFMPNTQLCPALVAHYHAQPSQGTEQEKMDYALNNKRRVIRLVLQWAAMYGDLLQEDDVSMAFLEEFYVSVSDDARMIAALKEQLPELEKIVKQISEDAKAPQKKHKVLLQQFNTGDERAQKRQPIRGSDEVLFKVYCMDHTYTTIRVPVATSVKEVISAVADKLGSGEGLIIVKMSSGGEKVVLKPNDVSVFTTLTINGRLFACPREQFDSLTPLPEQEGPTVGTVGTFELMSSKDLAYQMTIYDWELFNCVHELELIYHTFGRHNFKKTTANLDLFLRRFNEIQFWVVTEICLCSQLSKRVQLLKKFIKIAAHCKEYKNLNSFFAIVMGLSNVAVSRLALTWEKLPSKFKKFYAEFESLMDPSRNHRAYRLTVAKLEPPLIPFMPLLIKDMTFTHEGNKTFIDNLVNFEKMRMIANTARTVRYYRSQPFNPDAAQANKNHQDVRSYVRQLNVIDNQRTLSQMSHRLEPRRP
Chain of Rap guanine nucleotide exchange factor 3 (Homo sapiens) (O95398 whole entry, looked up): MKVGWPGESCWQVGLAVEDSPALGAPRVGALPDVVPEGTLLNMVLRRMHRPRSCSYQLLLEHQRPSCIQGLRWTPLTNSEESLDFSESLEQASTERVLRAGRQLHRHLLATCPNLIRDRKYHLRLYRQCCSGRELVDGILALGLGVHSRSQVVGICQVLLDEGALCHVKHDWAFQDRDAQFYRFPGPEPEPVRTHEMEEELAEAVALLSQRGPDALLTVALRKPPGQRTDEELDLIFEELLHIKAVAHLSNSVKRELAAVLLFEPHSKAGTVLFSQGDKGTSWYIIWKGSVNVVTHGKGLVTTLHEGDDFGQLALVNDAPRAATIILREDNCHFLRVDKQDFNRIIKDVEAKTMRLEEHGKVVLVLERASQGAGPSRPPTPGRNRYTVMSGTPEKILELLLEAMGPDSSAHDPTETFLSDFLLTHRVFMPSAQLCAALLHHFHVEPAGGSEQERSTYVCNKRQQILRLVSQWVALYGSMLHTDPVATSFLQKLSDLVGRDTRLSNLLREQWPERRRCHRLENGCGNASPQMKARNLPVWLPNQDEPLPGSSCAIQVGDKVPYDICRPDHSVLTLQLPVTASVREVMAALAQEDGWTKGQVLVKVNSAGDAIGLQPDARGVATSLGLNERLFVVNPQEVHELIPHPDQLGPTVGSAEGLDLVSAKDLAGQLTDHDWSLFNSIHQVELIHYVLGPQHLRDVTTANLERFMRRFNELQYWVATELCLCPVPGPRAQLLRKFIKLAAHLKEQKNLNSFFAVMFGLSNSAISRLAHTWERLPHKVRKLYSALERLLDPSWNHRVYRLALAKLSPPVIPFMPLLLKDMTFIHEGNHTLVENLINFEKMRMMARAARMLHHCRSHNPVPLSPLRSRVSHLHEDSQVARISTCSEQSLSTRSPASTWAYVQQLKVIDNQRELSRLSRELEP

In the case of `O=C(CCc1ccc(O)c(O)c1)N/N=C/c1cc2c(cc1[N+](=O)[O-])OCO2`, in assay [1], the Potency is 23.9 µM (active). Also, the Potency result in assay [2], in assay [3], in assay [4] and in assay [5] was “inactive” throughout.

As to `Oc1ccc(C2=Nn3c(nnc3-c3ccco3)SC2)cc1O`, the Potency in assay [1] was 16.9 µM (active). The Potency entry in assay [2], in assay [3], in assay [4] and in assay [5] was “inactive” throughout.

Consider `COc1ccc(C(=O)N(Cc2ccccc2)c2cccc(C)c2)c(OC)c1OC`, for which the Potency result in assay [1], in assay [2], in assay [3], in assay [4] and in assay [5] was “inactive” in each case.

With `c1ccc(CN(Cc2ccccc2)c2c3c(nc4ncnn24)CCC3)cc1`, the Potency result in assay [1], in assay [2], in assay [3], in assay [4] and in assay [5] was “inactive” in each case.

With `Cc1cccc(Cn2c(SCc3ccc(C(=O)N4CCCCCC4)cc3)nc3ccncc32)c1`, the Potency entry in assay [1], in assay [2], in assay [3], in assay [4] and in assay [5] was “inactive” throughout.

For `Cc1c(C(=O)NCc2ccc(F)cc2)sc(=O)n1Cc1ccccc1F`, the Potency result in assay [1], in assay [2], in assay [3] and in assay [5] was “inactive” in each case. In assay [4], the Potency was 67.5 µM (active).

Turning to `COc1cccc2sc(N3CCN(c4nc5ccccc5s4)CC3)nc12`, the Potency entry in assay [1], in assay [2] and in assay [4] was “inactive” throughout. Further, the activation in assay [3] was 2.2% [at 17.1 µM, percent relative to cAMP agonist control]. Further, the activity change, negative = inhibition in assay [5] was -13.4% [at 30.8 µM].

For the compound `Cc1[nH]c2ccccc2c1C(c1ccccc1)c1cccs1` (stereo not given), the Potency result in assay [1], in assay [2], in assay [3], in assay [4] and in assay [5] was “inactive” each time.

`CCn1c(=O)c2sccc2n2c(CCCC(=O)N3CCN(c4cc(C)ccc4C)CC3)nnc12`: the Potency result in assay [1], in assay [2], in assay [3], in assay [4] and in assay [5] was “inactive” each time.

On to `COc1ccc(C=C2SC(=O)NC2=O)cc1OC`, for which the Potency result in assay [1], in assay [2] and in assay [4] was “inactive” each time. In addition, the activation in assay [3] is 12% [at 17.1 µM, percent relative to cAMP agonist control]. In addition, the activity change, negative = inhibition in assay [5] is 12.5% [at 30.8 µM].

For `COc1cccc(OC)c1C(=O)Nc1ccccc1Sc1ccccc1`, the Potency entry in assay [1], in assay [2], in assay [3], in assay [4] and in assay [5] was “inactive” throughout.

As to `O=C(/C=C/c1ccc2c(c1)OCO2)Nc1cc(S(=O)(=O)N2CCOCC2)ccc1N1CCOCC1`, the Potency result in assay [1], in assay [2], in assay [3], in assay [4] and in assay [5] was “inactive” throughout.

Regarding `O=C(NN1C(=O)/C(=C/c2ccc(O)c(O)c2)SC1=S)c1ccccc1`, in assay [1], the Potency was 7.57 µM (active). Also, the Potency entry in assay [2], in assay [3], in assay [4] and in assay [5] was “inactive” each time.

`CCCC1C2CN(C(C)C)CC=C2C(C#N)=C(N)C1(C#N)C#N` (stereo not given): the Potency in assay [1] was 37.9 µM (active); in assay [2], 35.5 µM (active); in assay [3], 56.2 µM (active); in assay [4], 33.8 µM (active). The Potency entry in assay [5] is “inactive”.

Turning to `CCn1nc([N+](=O)[O-])c(C(C#N)c2nc3cc(C(F)(F)F)ccc3s2)c(Cl)c1=O` (stereo not given), in assay [1], the Potency is 12.6 µM (active). Besides, the Potency entry in assay [2] and in assay [4] was “inactive” throughout. In addition, in assay [3], the activation was 12.4% [at 17.1 µM, percent relative to cAMP agonist control]. For the same compound, in assay [5], the activity change, negative = inhibition was -19.4% [at 30.8 µM].

`Nc1c(C(=O)Nc2ccc3c(c2)OCCO3)nnn1Cc1cccc(Br)c1`: the Potency result in assay [1], in assay [2] and in assay [4] was “inactive” in each case. The activation in assay [3] was 11.4% [at 17.1 µM, percent relative to cAMP agonist control]. In addition, the activity change, negative = inhibition in assay [5] is -24.5% [at 30.8 µM].

On to `COCCn1c(SCC(=O)Nc2ccc3c(c2)CCC3)nc2ccccc2c1=O`, for which the Potency entry in assay [1], in assay [2] and in assay [4] was “inactive” throughout. For the same compound, in assay [3], the activation was -0.521% [at 17.1 µM, percent relative to cAMP agonist control]. Moreover, the activity change, negative = inhibition in assay [5] was -10.3% [at 30.8 µM].

With `O=[N+]([O-])c1cc([N+](=O)[O-])c2nonc2c1Nc1ccc(O)cc1`, the Potency was 75.7 µM (active) in assay [1] and 42.6 µM (active) in assay [4]. Moreover, the Potency result in assay [2], in assay [3] and in assay [5] was “inactive” in each case.

For `O=C(c1ccccc1)c1ccc2nc(-c3ccco3)c(-c3ccco3)nc2c1`, the Potency in assay [1] is 4.78 µM (active). The Potency entry in assay [2], in assay [3], in assay [4] and in assay [5] was “inactive” each time.

For `C=CCc1ccccc1Oc1cc(OC)nc(N)n1`, the Potency entry in assay [1], in assay [2] and in assay [4] was “inactive” throughout. Further, the activation in assay [3] was -1.65% [at 17.1 µM, percent relative to cAMP agonist control]. The activity change, negative = inhibition in assay [5] was -22.4% [at 30.8 µM].

`Cc1ccc2nc(N3C(=O)C(O)=C(C(=O)c4ccc(C)o4)C3c3cccc(O)c3)sc2c1` (stereo not given): the Potency in assay [1] is 37.9 µM (active). The Potency entry in assay [2], in assay [3], in assay [4] and in assay [5] was “inactive” each time.

For the compound `Cc1occc1-c1nnc(SCC(=O)Nc2c(F)cccc2F)n1C`, the Potency entry in assay [1], in assay [2], in assay [3], in assay [4] and in assay [5] was “inactive” throughout.

In the case of `COc1ccc(C(NC(C)=O)c2cc(Cl)c3cccnc3c2O)cc1` (stereo not given), the Potency entry in assay [1], in assay [2] and in assay [4] was “inactive” throughout. Further, in assay [3], the activation was 3.14% [at 17.1 µM, percent relative to cAMP agonist control]. In addition, in assay [5], the activity change, negative = inhibition is -6.93% [at 30.8 µM].

For `COC(=O)c1c(SC)nc2ccccc2c1OCc1ccccc1C`, the Potency entry in assay [1], in assay [2], in assay [3], in assay [4] and in assay [5] was “inactive” throughout.

As for `O=[N+]([O-])c1cc2ccccc2c(O)c1O`, the Potency in assay [1] is 31.6 µM (active). Further, the Potency result in assay [2] and in assay [4] was “inactive” in each case. Further, in assay [3], the activation was 8.01% [at 17.1 µM, percent relative to cAMP agonist control]. Besides, the activity change, negative = inhibition in assay [5] was 9.83% [at 30.8 µM].
